Measured values taken from paper PMC4336329 (PLoS ONE, 2015).
Among all 310,000 compounds or so, about 14,000 (4.5%) showed an effect of 50% or more. The effect is printed as a negative number. The sample holds strong results, similar compounds and a random draw of the others, so the mix is not that of the screen.

Target: human ether-à-go-go-related gene (hERG) potassium channel (human, UniProt Q12809)
Test: primary screen, population patch clamp on CHO cells stably expressing hERG; higher = less effect of the substance
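Note: peak tail current of the secondary pulse compared with the same well before compound.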

human ether-à-go-go-related gene (hERG) potassium channel, sequence (Q12809 whole entry, looked up): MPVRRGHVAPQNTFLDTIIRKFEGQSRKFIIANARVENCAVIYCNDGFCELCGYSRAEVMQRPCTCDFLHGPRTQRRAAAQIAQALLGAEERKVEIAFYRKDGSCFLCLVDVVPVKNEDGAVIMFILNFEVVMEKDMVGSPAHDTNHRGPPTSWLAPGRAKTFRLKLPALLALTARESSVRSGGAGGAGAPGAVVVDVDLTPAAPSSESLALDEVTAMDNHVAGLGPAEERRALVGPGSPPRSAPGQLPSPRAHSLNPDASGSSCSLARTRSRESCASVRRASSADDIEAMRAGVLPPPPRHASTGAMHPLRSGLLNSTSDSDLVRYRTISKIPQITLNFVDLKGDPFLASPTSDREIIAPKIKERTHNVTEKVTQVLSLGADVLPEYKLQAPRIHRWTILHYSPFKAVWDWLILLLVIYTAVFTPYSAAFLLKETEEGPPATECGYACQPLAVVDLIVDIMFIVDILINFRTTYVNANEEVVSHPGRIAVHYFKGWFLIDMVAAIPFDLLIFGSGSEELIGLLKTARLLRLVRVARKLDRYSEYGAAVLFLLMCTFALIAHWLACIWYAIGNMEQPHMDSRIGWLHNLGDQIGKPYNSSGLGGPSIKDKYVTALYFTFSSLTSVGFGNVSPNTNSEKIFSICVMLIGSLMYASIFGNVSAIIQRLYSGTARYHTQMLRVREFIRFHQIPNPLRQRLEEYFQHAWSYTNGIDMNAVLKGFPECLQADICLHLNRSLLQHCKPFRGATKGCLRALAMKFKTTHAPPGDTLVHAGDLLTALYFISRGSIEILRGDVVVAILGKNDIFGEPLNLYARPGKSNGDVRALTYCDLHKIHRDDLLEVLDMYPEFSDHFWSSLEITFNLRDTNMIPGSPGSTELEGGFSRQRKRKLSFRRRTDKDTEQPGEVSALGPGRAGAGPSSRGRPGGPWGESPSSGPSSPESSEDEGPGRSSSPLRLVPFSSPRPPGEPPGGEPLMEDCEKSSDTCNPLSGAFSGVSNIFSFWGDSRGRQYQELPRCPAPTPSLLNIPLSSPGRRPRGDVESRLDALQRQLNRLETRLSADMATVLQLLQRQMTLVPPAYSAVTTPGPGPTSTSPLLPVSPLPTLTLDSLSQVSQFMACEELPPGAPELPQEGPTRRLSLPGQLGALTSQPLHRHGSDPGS

Q: How did the “hERG current change (%, negative = inhibition) at 10uM” value turn out when COc1ccc(C(C(=O)NC2CCCC2)N(C(=O)CNC(=O)c2ccco2)c2cccnc2)cc1 (centres unmarked) was run?
A: 14.7%

Q: How did the “hERG current change (%, negative = inhibition) at 10uM” value turn out when Cc1cn2c(-c3ccc(Cl)cc3)nnc2s1 was run?
A: -33.3%

Q: For CC(=O)N1CCC(N(CCCOC(C)C)S(=O)(=O)c2ccc([N+](=O)[O-])cc2)CC1, which “hERG current change (%, negative = inhibition) at 10uM” value is on record?
A: -35.3%

Q: Which “hERG current change (%, negative = inhibition) at 10uM” value does the source give for O=C(c1ccc(OC2CCN(C/C=C/c3ccc(F)cc3)CC2)cc1)N1CCCCC1 here?
A: -64.9%

Q: For CC(=O)N1N=C(c2ccc3nccnc3c2)CC1c1ccccc1 (centres unmarked), which “hERG current change (%, negative = inhibition) at 10uM” value is on record?
A: -34.9%

Q: With CS(=O)(=O)c1ccc(-c2cccc(NC(=O)c3ccc(Br)o3)c2)nn1 as the compound, how does the “hERG current change (%, negative = inhibition) at 10uM” value read?
A: 3.74%

Q: For Cc1ccc(-c2nnc(SCC(=O)Nc3nccs3)n2N)cc1, which “hERG current change (%, negative = inhibition) at 10uM” value is on record?
A: -10.4%

Q: For O=C(c1ccc([N+](=O)[O-])cc1)N1CCSC1c1ccc(Br)cc1 (centres unmarked), which “hERG current change (%, negative = inhibition) at 10uM” value is on record?
A: -64.2%

Q: OCc1cn(-c2ccccc2)nc1-c1ccc2c(c1)OCCO2 was tested. Which “hERG current change (%, negative = inhibition) at 10uM” value did it give?
A: 5.83%

Q: Which “hERG current change (%, negative = inhibition) at 10uM” value does the source give for O=C(Nc1ccccc1SCC1CSc2nc3ccccc3c(=O)n21)c1cccc(Cl)c1 (centres unmarked) here?
A: -75.5%

Q: How did the “hERG current change (%, negative = inhibition) at 10uM” value turn out when Cn1c(=S)[nH]c2c(c1=O)C(C)(C)Cc1ccccc1-2 was run?
A: 10.9%

Q: O=C(NCCN1CCOCC1)c1ccc(CSc2nc3ccncc3n2Cc2ccc(F)cc2)cc1 was tested. Which “hERG current change (%, negative = inhibition) at 10uM” value did it give?
A: -8.35%

Q: With CCCCc1cc(=O)oc2c(C)c(OCC(=O)NCCN3CCOCC3)ccc12 as the compound, how does the “hERG current change (%, negative = inhibition) at 10uM” value read?
A: -82.1%

Q: How did the “hERG current change (%, negative = inhibition) at 10uM” value turn out when CCC(C(=O)OCC(=O)c1c(N)n(CC(C)C)c(=O)n(C)c1=O)c1ccccc1 (centres unmarked) was run?
A: -2.13%

Q: With CCN(CC(=O)NCc1ccc(Cl)cc1)C(=O)c1ccc2cc(OC)ccc2c1 as the compound, how does the “hERG current change (%, negative = inhibition) at 10uM” value read?
A: 3.72%

Q: How did the “hERG current change (%, negative = inhibition) at 10uM” value turn out when O=[N+]([O-])c1cccnc1N1CCC(c2cc(-c3cccc(C(F)(F)F)c3)n[nH]2)CC1 was run?
A: -13.7%

Q: O=C(COC(=O)c1cc([N+](=O)[O-])ccc1N1CCOCC1)Nc1ncc(Cl)cc1Cl was tested. Which “hERG current change (%, negative = inhibition) at 10uM” value did it give?
A: -29.2%

Q: For COc1cc(/C=C2\C(=O)N(CCC#N)N=C2C)ccc1OCC(=O)Nc1ccccc1, which “hERG current change (%, negative = inhibition) at 10uM” value is on record?
A: -7.3%

Q: How did the “hERG current change (%, negative = inhibition) at 10uM” value turn out when O=P(COCCO)(c1ccccc1)c1ccccc1 was run?
A: -4.96%

Q: How did the “hERG current change (%, negative = inhibition) at 10uM” value turn out when O=C(c1cccc(Br)c1)N1CCN(c2cnn(-c3ccccc3)c(=O)c2Cl)CC1 was run?
A: -47.4%

Q: How did the “hERG current change (%, negative = inhibition) at 10uM” value turn out when CS(=O)(=O)Nc1ccc(C2=NN(S(C)(=O)=O)C(c3ccc4nccnc4c3)C2)cc1 (centres unmarked) was run?
A: -32.8%

Q: O=C(NCc1ccncc1)/C(=C\c1ccc(F)cc1)NC(=O)c1ccccc1 was tested. Which “hERG current change (%, negative = inhibition) at 10uM” value did it give?
A: -70.9%

Q: Which “hERG current change (%, negative = inhibition) at 10uM” value does the source give for COCC(C)NC(=O)CSc1nc2nn(-c3ccccc3)c(=O)c-2c2n1CCCCC2 (centres unmarked) here?
A: 8.5%

Q: Which “hERG current change (%, negative = inhibition) at 10uM” value does the source give for COc1cc(COCC(O)CN2CCN(CCN3C(=O)c4cccc5cccc(c45)C3=O)CC2)cc(OC)c1OC.Cl (centres unmarked) here?
A: -62%

Q: Which “hERG current change (%, negative = inhibition) at 10uM” value does the source give for CSc1ccc(S(=O)(=O)NCC(=O)OCC(=O)NCc2ccco2)cc1[N+](=O)[O-] here?
A: -61.7%

Q: How did the “hERG current change (%, negative = inhibition) at 10uM” value turn out when COc1cccc(CNS(=O)(=O)c2ccc(S(=O)(=O)N3CCCC3)cc2)c1 was run?
A: 7.51%

Q: For CCOC(=O)C1CCN(Cc2ccc(OCc3ccccc3)c(OC)c2)CC1.O=C(O)C(=O)O, which “hERG current change (%, negative = inhibition) at 10uM” value is on record?
A: -19.3%

Q: For CN(CCCNC(=O)CCC(=O)N1CCOc2ccc(Cl)cc21)Cc1ccccc1, which “hERG current change (%, negative = inhibition) at 10uM” value is on record?
A: -64.1%

Q: For CC(=O)c1cccc(NC(=O)COc2ccc(S(=O)(=O)N3CCOCC3)cc2)c1, which “hERG current change (%, negative = inhibition) at 10uM” value is on record?
A: -10.1%

Q: How did the “hERG current change (%, negative = inhibition) at 10uM” value turn out when O=C(Nc1ccc(C(F)(F)F)cc1)C1CCCN1S(=O)(=O)c1cccc2cccnc12 (centres unmarked) was run?
A: -51.9%

Q: How did the “hERG current change (%, negative = inhibition) at 10uM” value turn out when O=C(Nc1ccccc1)N1CCC(c2ccccc2)C1 (centres unmarked) was run?
A: -4.49%

Q: For Cn1c(SCC(=O)Nc2ccc(F)cc2)nnc1C1CC1, which “hERG current change (%, negative = inhibition) at 10uM” value is on record?
A: 4.27%

Q: How did the “hERG current change (%, negative = inhibition) at 10uM” value turn out when COc1ccc(-c2cc(C(F)F)n3ncc(C(=O)N4CCN(C(=O)c5ccco5)CC4)c3n2)cc1 was run?
A: -34.8%

Q: With Cc1ccccc1C(=O)Nc1ccccc1C(=O)NC1CC1 as the compound, how does the “hERG current change (%, negative = inhibition) at 10uM” value read?
A: 6.72%

Q: How did the “hERG current change (%, negative = inhibition) at 10uM” value turn out when O=C(CSc1nnc(-c2cccnc2)n1-c1ccccc1)Nc1ccccn1 was run?
A: -41%

Q: COc1ccc(-c2nnn(-c3cc(Cl)cc(Cl)c3)c2N)cc1 was tested. Which “hERG current change (%, negative = inhibition) at 10uM” value did it give?
A: 18.3%

Q: C[n+]1c(-c2ccccc2)sc2ccccc21.[O-][Cl+3]([O-])([O-])[O-] was tested. Which “hERG current change (%, negative = inhibition) at 10uM” value did it give?
A: 23.1%

Q: Cc1ccc(C(=O)NNC(=O)CSc2nnc(-c3ccncc3)n2C)cc1 was tested. Which “hERG current change (%, negative = inhibition) at 10uM” value did it give?
A: 24.9%

Q: With CCOC(=O)N1CCN(S(=O)(=O)c2ccc(C)c(C(=O)NC3CCCCC3)c2)CC1 as the compound, how does the “hERG current change (%, negative = inhibition) at 10uM” value read?
A: 1.42%

Q: How did the “hERG current change (%, negative = inhibition) at 10uM” value turn out when Cc1ccccc1CNc1nnnn1C was run?
A: 12.4%

Q: For CCN(Cc1nc(-c2ccc(Cl)cc2)no1)CC1CCCO1 (centres unmarked), which “hERG current change (%, negative = inhibition) at 10uM” value is on record?
A: -62.9%
